Source: PubChem
Rab2 wt GTP – changes GTP binding to wildtype dog Rab2A, up or down. GTP binding activity, % at 10 µM. GST-Rab2 wt beads, Bodipy-GTP binding, flow cytometry. hit rate 0.19% among 190,000;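 active = GTP binding activity at least 20 points away from 100%, either lowered or raised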;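 also: 0% = beads with excess unlabeled GTP and 100% = no-compound control corrected for plate trend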
Cdc42 wt – changes GTP binding to wildtype human Cdc42 | P60953 | GST-Cdc42 beads, Bodipy-GTP binding, flow cytometry; actives lie on both sides | percent activity (GTP binding), % at 10 µM | hit rate 0.2% among 190,000 | AID 761;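 active = percent activity GTP binding at least 20 points away from the 100% baseline, either down as inhibitor or up as activator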;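 also: median bead fluorescence of bound Bodipy-FL-GTP at 100 nM; 0% = excess unlabeled GTP control and 100% = no compound control; below 100% means less GTP binding so inhibitor and above means activator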
Target sequence (P60953 whole entry, looked up): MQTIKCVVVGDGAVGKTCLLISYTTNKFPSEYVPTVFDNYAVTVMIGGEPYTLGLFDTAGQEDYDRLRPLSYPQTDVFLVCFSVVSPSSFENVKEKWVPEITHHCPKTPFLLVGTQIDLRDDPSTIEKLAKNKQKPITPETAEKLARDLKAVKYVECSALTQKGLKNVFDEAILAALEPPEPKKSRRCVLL
HRas wt GTP – modulators of GTP binding to human HRas wildtype | P01112 | GST-Ras wt beads, Bodipy-FL-GTP binding, flow cytometry; actives lie on both sides | GTP binding activity, % at 10 µM | hit rate 0.14% among 190,000;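 active = GTP binding activity at least 20% away from the 100% baseline, either lowered as inhibitor or raised as activator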;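 also: 0% = unlabeled GTP competition control and 100% = no-compound control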
Target sequence (P01112 whole entry, looked up): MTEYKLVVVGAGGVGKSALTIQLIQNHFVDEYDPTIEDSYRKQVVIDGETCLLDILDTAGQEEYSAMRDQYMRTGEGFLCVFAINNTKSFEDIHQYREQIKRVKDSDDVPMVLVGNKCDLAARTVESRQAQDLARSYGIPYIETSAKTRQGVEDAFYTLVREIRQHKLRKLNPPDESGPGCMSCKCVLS
Rac1 act GTP bind – alters GTP binding to activated mutant human Rac1; P63000; GST-Rac1 activated beads, fluorescent GTP binding, flow cytometry; actives lie on both sides; 100% means binding = to untreated wells; percent activity (GTP binding), % at 10 µM; hit rate 0.11% among 190,000; AID 764;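 active = GTP binding at least 20 percentage points away from the 100% baseline, in either direction, so actives lie on both sides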
Rab7 wt GTP bind – dog Rab7 wildtype GTP binding, inhibitors and activators | GST-Rab7 beads, fluorescent GTP binding, flow cytometry; actives lie on both sides; untreated = 100%, excess cold GTP = 0% | GTP binding activity (percent of control), % at 10 µM | hit rate 0.055% among 190,000;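 active = fluorescent GTP binding to Rab7 beads changed by at least 20 points from the 100% baseline, either direction, mostly lower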;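 also: median green fluorescence of bound Bodipy-FL-GTP per Rab7 bead population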
Rac1 wt GTP bind – alters GTP binding to wildtype human Rac1; hit rate 0.27% among 190,000; AID 757; GST-Rac1 beads, fluorescent GTP binding, flow cytometry; actives lie on both sides; 0 = cold GTP competed, 100 = untreated; GTP binding activity (% of control), % at 10 µM; P63000;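 active = GTP binding activity at least 20 points away from the 100% control level, either lower or higher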
Starred values were filed as active, the others as inactive; [ ] = dose if it differs, or a comment. An excerpt weighted towards active compounds, which were near 0.38% of everything screened.

SMILES | Rab2 wt GTP | Cdc42 wt | HRas wt GTP | Rac1 act GTP bind | Rab7 wt GTP bind | Rac1 wt GTP bind
NS(=O)(=O)c1ccc(N2N=C(c3ccccc3)CC2c2ccc(F)cc2)cc1 (centres undefined) | 94 | 89 | 97 | 96 | 93 | 94
CCCCOC(=O)CSC(=S)N(C)Cc1cccs1 | 104 | 102 | 103 | 101 | 100 | 100
O=C(COC(=O)/C=C/c1ccc(Cl)cc1)Nc1ccc2c(c1)OCCO2 | 76* | 83 | 81 | 78* | 87 | 79*
COc1cc(NC(=O)c2cccs2)c(OC)cc1NC(=O)CCC(=O)Nc1cccc2ncccc12 | 71* | 74* | 73* | 81 | 81 | 67*
COc1ccc(C(=O)/C=C/Nc2ccc(S(=O)(=O)Nc3nc(C)cc(C)n3)cc2)cc1OC | 88 | 89 | 91 | 87 | 92 | 79*
COc1cccc(NC(=S)N(CCCN2CCOCC2)C(C)c2cc3ccccc3o2)c1 (centres undefined) | 96 | 93 | 97 | 92 | 101 | 95
COc1ccc2c3c(cccc13)C(=O)N(O)C2=O | 82 | 91 | 84 | 90 | 89 | 79*
Cc1cc(NC(=O)C2CC(=O)N(c3ccccc3)C2)no1 (centres undefined) | 101 | 104 | 102 | 103 | 99 | 104
COc1ccccc1OCCn1cc(C(=O)O)c2ccccc21 | 114 | 114 | 111 | 120*[activator] | 109 | 120*[activator]
CCn1c(SC2CCOC2=O)nnc1-c1ccc(Cl)cc1 (centres undefined) | 95 | 95 | 93 | 94 | 96 | 100
N#Cc1c(Nc2ccccc2)c(/C=N/NCCO)c[nH]c1=O | 99 | 95 | 99 | 94 | 96 | 96
CSC1=N/C(=C\c2ccc(C)cc2)C(=O)S1 | 104 | 107 | 105 | 99 | 98 | 103
O=C(O)COc1ccccc1/C=N/Nc1ccc(S(=O)(=O)Nc2ccc(Cl)cc2)cc1[N+](=O)[O-] | 84 | 79* | 87 | 80 | 94 | 84
CCc1nc2ccccc2n1Cc1ccccc1F | 85 | 85 | 85 | 84 | 93 | 88
O=C(Nc1cccc(Cl)c1)N1CCN(c2ncccn2)CC1 | 111 | 114 | 109 | 104 | 108 | 125*[activator]
Cc1cc(C)n2nc(SCCOc3ccc(F)cc3)nc2n1 | 74* | 68* | 73* | 82 | 100 | 68*
CCCCC(=O)Nc1sc2c(c1C#N)CC(C)(C)OC2 | 98 | 103 | 101 | 100 | 104 | 107
Cc1nc2nc(SCC(=O)NCc3ccco3)nn2c(C)c1Cc1c(F)cccc1Cl | 97 | 95 | 97 | 96 | 96 | 95
COc1ccc(-c2c(C)[nH]n3c(=O)c(Cc4ccccc4)c(C)nc23)cc1 | 77* | 95 | 81 | 93 | 93 | 87
CCCN1C(=O)/C(=C\C=C2/Sc3ccccc3N2CC)SC1=S | 74* | 73* | 68* | 75* | 77* | 69*
COc1cc(/C=N/NC(=O)CN(Cc2ccco2)S(=O)(=O)c2ccccc2)ccc1O | 81 | 86 | 84 | 90 | 94 | 77*
CC(C)c1nc2sc3c(=O)[nH]c(=S)[nH]c3c2c2c1CCC2 | 93 | 100 | 97 | 96 | 101 | 98
O=C(NCCOCCNC(=O)OCc1ccccc1)OCc1ccccc1 | 95 | 96 | 94 | 98 | 96 | 99
O=C(c1ccc(Cl)c(Cl)c1)N1CCC(=O)N(C(COCc2ccccc2)Cc2ccccc2)CC1 (centres undefined) | 96 | 97 | 96 | 99 | 94 | 104
O=C(Nc1ccc(F)cc1)C1=CC(=O)N2CCN=C2S1 | 98 | 101 | 97 | 98 | 95 | 101
COCCn1c(=S)[nH]c2cc(C(=O)N3CCc4ccccc4C3)ccc2c1=O | 103 | 104 | 102 | 95 | 103 | 124*[activator]
O=C(Oc1c(Br)cc(C(=S)N2CCOCC2)cc1Br)c1ccc(Cl)cc1 | 78* | 75* | 80 | 77* | 88 | 80
Cc1cccc(NC(=S)N(CCN(C)C)Cc2cccs2)c1 | 99 | 104 | 101 | 96 | 96 | 102
CN1CCN(S(=O)(=O)c2cccc(C(=O)Nc3sc4c(c3C(N)=O)CCCC4)c2)CC1 | 77* | 79* | 80 | 87 | 85 | 72*
